a7 integrin act = integrin-mediated muscular dystrophy alleviation activation | alpha7betagal myoblasts, beta-gal FDG fluorescence, 48 h | Potency, µM (top dose mostly 38.3 µM), without a hit: at the highest dose activation, hits mostly activators | 350,000 compounds, 0.064% hits | AID 624291;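 note: potency is the fitted concentration of half-maximal effect; 100% = response of the positive control SU9516; nearly all actives have a fitted effect of over 60% in size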
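Alpha7betagal+/- myoblasts (passage 13) were plated 16-24 hr, then exposed to compounds (1:260 dilution of DMSO stock) for 48 hours at 37C. After MPER lysis, β-galactosidase reporter activity was read as FDG fluorescence (ex 480/em 540) after 30 minutes.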
Giardia killer = Giardia lamblia killing; Giardia lamblia trophozoite viability; activity change, % at 7.66 µM, hits read low; 340,000 compounds, 0.15% hits; AID 540267; in the data active = activity change below about -80%; inconclusive = between about -30% and that limit;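 note: parasites exposed to compound for two days anaerobically before the ATP read; % is set by controls: 0 for no effect and ±100 for the full control effect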
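Giardia trophozoites, 100 cells per well, were exposed to compounds for 48 hrs at 37 deg C under anaerobic conditions; viability was then read as ATP content by bioluminescence after 15-30 min at room temperature.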
Gal4-VP16 FLuc = counter-screen for ROR gamma inhibitors: Gal4-VP16 reporter; AID 2546; Drosophila S2 Gal4-VP16 UAS-luciferase, luminescence, 20 h; Potency, µM (top dose mostly 53.6 µM), for the others: top-dose activity, negative = inhibition, hits mostly inhibitors; 310,000 compounds, 3.5% hits;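 note: Gal4-VP16 expression switched on by copper sulfate through the metallothionein promoter; potency is the fitted concentration of half-maximal effect; % is set by controls: 0 for no effect and ±100 for the full control effect; nearly all actives have a fitted effect of over 50% in size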
ERG Ets-DNA blk = blocks human ERG Ets domain binding to DNA. P11308. fluorescence polarization, His-ERG Ets domain / labelled DNA. Potency, µM (doses to about 76.9 µM), without a hit: top-dose FP activity, negative = inhibition, actives largely listed as inhibitors. 370,000 compounds, 0.028% hits; active = well fitted inhibition curve with a large enough effect in the polarisation, with a control signal flat; inconclusive = small, poorly fitted or top-dose-only effect, or effect the other way, or a change in a side signal; inactive = no such curve, though single readings can be large or run the other way; the % refers to the polarisation;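 note: polarization taken with two DNA probes labelled with fluorescein and Texas red; potency is the fitted concentration of half-maximal effect; % of control where 0% means no effect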
Target sequence (P11308 whole entry, looked up, the tested form may be a part): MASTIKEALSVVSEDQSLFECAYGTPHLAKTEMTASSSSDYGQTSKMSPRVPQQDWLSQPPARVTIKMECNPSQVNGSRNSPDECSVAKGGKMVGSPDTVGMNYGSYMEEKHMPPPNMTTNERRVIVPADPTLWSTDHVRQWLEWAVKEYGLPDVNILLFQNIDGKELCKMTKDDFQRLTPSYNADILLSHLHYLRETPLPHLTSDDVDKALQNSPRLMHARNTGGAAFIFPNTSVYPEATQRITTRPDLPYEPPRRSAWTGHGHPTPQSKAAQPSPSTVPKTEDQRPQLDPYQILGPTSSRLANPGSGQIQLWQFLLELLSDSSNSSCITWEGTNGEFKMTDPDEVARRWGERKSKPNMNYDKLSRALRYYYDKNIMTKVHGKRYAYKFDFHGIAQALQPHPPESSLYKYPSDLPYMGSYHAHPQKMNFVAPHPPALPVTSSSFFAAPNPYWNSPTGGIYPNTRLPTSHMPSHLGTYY
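His-tagged ERG Ets domain (1 uM in the protein solution; 300mM KCl, 50mM Tris-HCl, 1mM EDTA, 1mM DTT, pH 7.5) received compound, then a probe mix of 5 nM fluorescein-DNA and 100nM Texas-615-DNA. Fluorescence polarization was read for both dyes.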
RORgamma inh = inhibitors of mouse ROR gamma transcriptional activity. 310,000 compounds, 5.4% hits. Potency, µM (doses to about 53.6 µM), for inactives: at the highest dose activity change, negative = inhibition, usual class: inhibitors. Drosophila S2 Gal4-RORgamma UAS-luciferase reporter, 20 h. P51450; note: potency is the fitted concentration of half-maximal effect; % is set by controls: 0 for no effect and ±100 for the full control effect; nearly all actives have a fitted effect of over 60% in size
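Luminescence from a UAS-regulated Photinus luciferase reporter in stably transfected Drosophila Schneider cells is measured; decreased signal marks ROR gamma inhibition. Fusion expression is induced by 700 uM copper sulfate for 20 hr.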
The depositor's hits bear a star; ? = inconclusive; / = no result given; [ ] = another dose, or the depositor's remark. Shown is part of a subset that was picked to be rich in hits. Unless noted, calls come from the whole dose curve; as a rule, active = well fitted curve in the direction sought with a large enough effect; inconclusive = small, poorly fitted or top-dose-only effect, or another doubt; inactive = no such curve, though single readings can be large; an effect the other way counts as inactive or inconclusive.

SMILES	a7 integrin act	Giardia killer	Gal4-VP16 FLuc	ERG Ets-DNA blk	RORgamma inh
Cc1ccc(NC(=O)C2(c3cccs3)CCOCC2)cc1Cl	/	/	/	1%	/
CCc1cccc(C)c1NC(=O)CCCSc1nc2ccccc2s1	-8%	9	-2%	-3%	12%
Cc1noc(C)c1CSc1nc2ccccc2n1CCc1ccccc1	0%[7.66 µM]	36	?	0%	7.1µM*
COc1ccc(N(CC(=O)Nc2ccccc2F)S(=O)(=O)c2ccc(C)c([N+](=O)[O-])c2)cc1	?	1	19%	-7%	-11%
CC(C)Cn1c(/C=C/c2ccco2)nc2ccccc21	-15%	29	?	-2%	11µM*
Nc1nc(SCC(=O)Nc2ccc3c(c2)OCO3)n[nH]1	-1%	1	0%	0%	-27%
CCCc1c(OCC(O)COc2ccc3c(=O)cc(C(=O)O)oc3c2CCC)ccc(C(C)=O)c1O (centres undefined)	/	/	-16%	/	27%
CCOc1ccc(-c2c(C(=O)N/N=C(\C)c3ccccc3OC)nnn2-c2nonc2N)cc1	-9%	-4	-7%	2%	5.6µM*
CC(C)=N/N=C1\NC(=O)C(C)S1 (centres undefined)	-9%	-1	?	7%	11µM*
COc1cccc(NC(=O)c2cc3ccccc3o/c2=N\O)c1	0%	?	20µM*	2%	8.9µM*
CCCN(CCC)Cc1c(C(=O)N/N=C/c2cccs2)nnn1-c1nonc1N	6%	9	?	?	13µM*
COC(=O)Cc1cc(=O)n2[nH]c(C)c(-c3ccccc3)c2n1	18%	29	4µM*	3%	3.5µM*
CCOC(=O)c1c(-c2ccc(OC)cc2)csc1/N=C/N(C)C	36%	15	0%	1%	7%
CCOC(=O)N1CCN([N+]([O-])=NOc2cc(O/N=[N+](\[O-])N(CC)CC)c([N+](=O)[O-])cc2[N+](=O)[O-])CC1	/	-21	28%	/	39%
COC(=O)c1ccc(Nc2ccc3nonc3c2[N+](=O)[O-])cc1	-17%	-93*	-4%	8%	-16%[1.91 µM]
C/C(=N\NC(=O)c1nc2ccccn2c1C)c1cc2ccccc2o1	?	3	?	1%	13µM*
CCCn1c(C)cc(C(=O)COC(=O)c2ccc[nH]c2=O)c1C	6%	-28	6.3µM*	-11%	4µM*
COc1cc(CN2CCC(C(=O)NCCC(C)C)CC2)ccc1OCc1ccccc1	-1%	-25	3%	4%	4%
O=C(Nc1nc2ccccc2[nH]1)c1ccccc1F	?	-89*	1.8µM*	7%	0.71µM*
O=C(Nc1cccc2cccnc12)OC(Cl)(Cl)Cl	/	10	/	/	/
O=C(COc1ccccc1)OC(C(=O)c1ccccc1)c1ccccc1 (centres undefined)	3%	-16	-8%	3%	11µM*
CCC(C)Sc1ccc([C@H]2N[C@@](CC(C)C)(C(=O)OC)[C@H]3C(=O)N(C)C(=O)[C@@H]23)cc1 (some centres undefined)	-7%	18	/	-2%	/
CCOC(=O)CNC(c1ccccc1)c1cc(Br)ccc1NC(=O)OCC (centres undefined)	-20%	-22	0%	2%	9%
OC(CNCCc1ccc(C(F)(F)F)cc1)COc1ccc2ccccc2c1 (centres undefined)	-46%	-8	11µM*	3%	16µM*
O=C(N/N=C/c1cc(Br)cs1)c1ccccc1[N+](=O)[O-]	31%	-9	7.9µM*	-1%	5.6µM*
SMILES	a7 integrin act	Giardia killer	Gal4-VP16 FLuc	ERG Ets-DNA blk	RORgamma inh
COc1ccc(C2CC(O)(c3ccccc3)Oc3cc(OC)cc(OC)c32)cc1 (centres undefined)	-16%	9	1%	11%	?
COc1ccc(NC(=O)CN(C)CC(=O)Nc2ccccc2SC)cc1	0%	-2	23%	-1%	-1%
Cc1cc(C)cc(N2C(=O)CS(=O)(=O)C23C(=O)N(C)c2ccccc23)c1 (centres undefined)	/	/	/	-3%	/
CS(=O)(=O)c1ccc(C(=O)OCC(=O)Nc2cccnc2Cl)cc1[N+](=O)[O-]	-61%	-9	/	14%	/
CN(C)/C=C/C(=O)c1cccc(Cl)c1	3%	-3	10µM*	1%	11%
CCCCNc1nc(=S)[nH]c2cc(OC)c(OC)cc12	7%	-8	7.9µM*	10%	7.9µM*
